T cruzi growth-1 – inhibitors of T. cruzi proliferation; T. cruzi beta-gal in NIH3T3, GalScreen luminescence, 90 h; inhibition, % at 8.34 µM; 5.9% of 77,000 active; AID 624255;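 active = mean inhibition above about 93%, with at least 55% of replicates each passing it, limit read from the data, passing the limit was not always enough; inconclusive = only one of those two conditions holds; inactive = neither condition holds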
Pf Dd2 growth – P. falciparum Dd2 growth inhibition. SYBR Green, 72 h; stronger effect = lower value. AID 1159554. activity change, % at 10 µM. 2.3% of 94,000 active; in the data active = activity change below about -80%; inconclusive = no clear call, values can overlap the other calls
C diff growth – blocks growth of Clostridium difficile; 0.25% of 86,000 active; growth activity, negative = inhibition, % at 16 µg/mL (by protocol); Clostridium difficile clinical isolate growth, OD600, 24 h; stronger effect = lower value; AID 1259249;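 active = mean growth activity at or below -80% and every replicate also at or below -80%; inconclusive = mean at or below -80% but some replicate above -80%; inactive = mean growth activity above -80%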
T cruzi growth-2 – blocks T. cruzi growth in NIH3T3 host cells. shares compounds with T cruzi growth-1. T. cruzi beta-gal in NIH3T3, GalScreen luminescence, 90 h. inhibition, % at 8.35 µM. 72% of 5,600 active;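 active = mean replicate inhibition above about 95% and at least 55% of replicates individually reaching it, limit read from the data; inconclusive = only one of the two criteria is met; inactive = neither criterion is met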
T cruzi growth-3 – inhibitors of T. cruzi proliferation; AID 651740; 21% of 5,600 active; inhibition, % at 2.09 µM; T. cruzi beta-gal in NIH3T3, GalScreen luminescence, 90 h; shares compounds with T cruzi growth-1;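 active = mean inhibition above about 95%, with at least 55% of replicates also reaching it, limit read from the data; inconclusive = meets just one of the two conditions; inactive = meets neither condition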
3T3 cytotox – NIH/3T3 (mouse) viability loss | shares compounds with T cruzi growth-1 | NIH/3T3 viability, CellTiter-Glo ATP luminescence, 90 h | cytotoxicity (signal decrease), % at 8.35 µM | 14% of 5,600 active;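 active = mean signal decrease across replicates above about 35% based on untreated-well scatter, with enough replicates individually passing, limit read from the data; inconclusive = no rule stated though some were filed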
NIH3T3 tox 2 – NIH/3T3 (mouse) viability loss; AID 651744; NIH/3T3 viability, CellTiter-Glo ATP luminescence, 90 h; shares compounds with T cruzi growth-1; 56% of 5,600 active; inhibition, % at 24.9 µM;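 active = mean loss of cell viability signal at or above a set limit, and enough replicates individually reaching it; inconclusive = meets only the mean limit or only the replicate share; inactive = meets neither condition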
Large screens that a line does not name were inactive (follow-up assays come after a bar, where shown); ! = not active in a repeat. In the library only some 6.8% were active in any assay of this set; here they are far more common.

CCC(=O)N1C[C@@H]2[C@H](c3ccccc31)[C@@H](CO)N2C(=O)CC1CC1	none
CC(C)C#Cc1ccc([C@H]2[C@@H](CO)N3CCCCN(C(=O)Nc4ccccc4)C[C@@H]23)cc1	T cruzi growth-1 113 | T cruzi growth-2 107 | T cruzi growth-3 inactive | 3T3 cytotox 41 | NIH3T3 tox 2 34
Cn1cnc(S(=O)(=O)N2CCCCN3[C@H](C2)[C@@H](c2ccc(-c4cccc(F)c4)cc2)[C@@H]3CO)c1	T cruzi growth-1 103 | T cruzi growth-2 96 | T cruzi growth-3 inactive | 3T3 cytotox inactive | NIH3T3 tox 2 inconclusive
C[C@@H]1CCCCO[C@H](CN(C)C(=O)Nc2ccc(F)cc2)[C@H](C)CN([C@@H](C)CO)C(=O)c2cc(NC(=O)CCC(F)(F)F)ccc2O1	none (no result: C diff growth)
O=C(C1CCCC1)N1CCCCN2[C@H](CO)[C@@H](c3ccc(-c4ccncc4)cc3)[C@H]2C1	T cruzi growth-1 inconclusive | T cruzi growth-2 inactive | T cruzi growth-3 inactive | 3T3 cytotox inactive | NIH3T3 tox 2 inactive
COc1ccc(NC(=O)Nc2ccc3c(c2)[C@@H]2C[C@@H](CC(=O)NCCc4ccccc4)O[C@@H](CO)[C@@H]2O3)cc1	T cruzi growth-1 179 | T cruzi growth-2 111 | T cruzi growth-3 105 | 3T3 cytotox inactive | NIH3T3 tox 2 inactive
C[C@@H]1CN([C@@H](C)CO)S(=O)(=O)c2ccc(C#CC3CCCCC3)cc2O[C@H]1CN(C)Cc1cccnc1	none (no result: C diff growth)
O=C(Nc1ccccc1Cl)N1C[C@H]2[C@@H](c3ccccc31)[C@@H](CO)N2Cc1ccccc1	none
C[C@@H]1CCCCO[C@@H](CN(C)Cc2ccc(C(=O)O)cc2)[C@H](C)CN([C@@H](C)CO)C(=O)c2cc(NS(=O)(=O)c3ccc(Cl)cc3)ccc2O1	none
C[C@@H]1CN([C@@H](C)CO)C(=O)c2cc(N(C)C)ccc2O[C@@H](C)CCCCO[C@H]1CN(C)Cc1ccc2c(c1)OCO2	T cruzi growth-1 105! | T cruzi growth-2 inactive | T cruzi growth-3 inactive | 3T3 cytotox inactive | NIH3T3 tox 2 inactive
COc1ccccc1C#Cc1ccc([C@@H]2[C@@H](CO)N3CCCCN(C(=O)C4CCCC4)C[C@@H]23)cc1	T cruzi growth-1 117 | T cruzi growth-2 102 | T cruzi growth-3 98 | 3T3 cytotox inactive | NIH3T3 tox 2 105
C[C@@H]1CN([C@H](C)CO)C(=O)c2cc(NC(=O)C3CCCCC3)ccc2O[C@@H](C)CCCCO[C@H]1CN(C)S(=O)(=O)c1ccc(Cl)cc1	T cruzi growth-1 102, Pf Dd2 growth -83 | T cruzi growth-2 106 | T cruzi growth-3 inactive | 3T3 cytotox inactive | NIH3T3 tox 2 70
C[C@H](CO)N1C[C@H](C)[C@@H](CN(C)Cc2ccc(C(=O)Nc3ccccc3N)cc2)Oc2c(NC(=O)Nc3ccc4c(c3)OCO4)cccc2C1=O	T cruzi growth-1 107, Pf Dd2 growth -88 (no result: C diff growth) | T cruzi growth-2 103 | T cruzi growth-3 inactive | 3T3 cytotox inactive | NIH3T3 tox 2 54
O=C(c1cccnc1)N1CCCCN2[C@H](CO)[C@H](c3ccc(C#Cc4ccccc4)cc3)[C@@H]2C1	T cruzi growth-1 101 | T cruzi growth-2 110 | T cruzi growth-3 inactive | 3T3 cytotox 61 | NIH3T3 tox 2 43
CNC[C@@H]1Oc2cc(-c3ccccc3F)ccc2S(=O)(=O)N([C@@H](C)CO)C[C@H]1C	none (no result: T cruzi growth-1)
CN(C)C(=O)c1ccc(-c2ccc(C3[C@H]4CNC[C@@H]3N4CC3CCCCC3)cc2)cc1 (stereo partly drawn)	none (no result: T cruzi growth-1)
CCCNC(=O)N1CC2(C1)CN(C(C)=O)[C@H](CO)c1[nH]c3cc(OC)ccc3c12	none (no result: T cruzi growth-1)
COc1ccccc1NC(=O)N1CCCCN2[C@@H](CO)[C@H](c3ccc(-c4cccc(C#N)c4)cc3)[C@@H]2C1	none
C[C@@H]1CCCCO[C@@H](CN(C)C(=O)NC2CCCCC2)[C@@H](C)CN([C@@H](C)CO)C(=O)c2cc(NS(=O)(=O)c3ccc(Cl)cc3)ccc2O1	T cruzi growth-1 99 | T cruzi growth-2 103 | T cruzi growth-3 inactive | 3T3 cytotox inactive | NIH3T3 tox 2 inactive
CCCNC(=O)N1[C@H](CO)[C@H](c2ccc(-c3ccccc3)cc2)[C@@H]1CNC(C)=O	none
C[C@@H]1CN([C@@H](C)CO)C(=O)Cc2cc(NC(=O)C3CC3)ccc2O[C@H]1CN(C)Cc1ccc(C(=O)Nc2ccccc2N)cc1	none
